# Laboratory results as given in PubChem BioAssay (EPA / NIEHS).
# Inconclusive results are not listed. Active and inactive are the calls of the source. Rule for the calls, unless noted: active = hit-call score of the fitted dose curve at least 0.9, where 1 is the maximum; inactive = score below 0.9.
# Experiments:
# [1] = Tanguay_ZF_120hpf_MUSC: Oregon State University Tanguay Lab 120 Hour Post-fertilization zebrafish Assay for Muscle Malformation (AID 2284401)
# In short: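 Scored as a binary brightfield endpoint at 120 hpf, fitted versus DMSO. Single dechorionated wild-type (Tropical 5D) zebrafish embryos per well, statically exposed at 28C from 6 hpf onward with final DMSO 0.64%.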
# [2] = CCTE_Mundy_HCI_hNP1_Pro_ResponderAvgInten: CCTE's Proliferation Assay in human neuroprogenitor cells, Mundy Lab (AID 2284224; active = hit-call score of the fitted dose curve at least 0.9, where 1 is the maximum;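 note: human neural progenitor cells hNP1 derived from WA09 embryonic stem cells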)
# In short: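 Proliferation was scored as BrdU labelling intensity in human neural progenitors derived from WA09 embryonic cells, measured 26.25 hours after chemical dosing. Activity was fitted relative to DMSO.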
# [3] = UKN5_HCS_SBAD2_cell_viability: Viability Assessment in the University of Konstanz (UKN) Leist Lab Neurite Outgrowth Assay in human iPSC-derived immature Dorsal Root Ganglia Neurons (UKN5) (AID 2284056)
# In short: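 iPSC-derived immature peripheral neurons (SBAD2) seeded on Matrigel with CHIR99021, SU5402 and DAPT, dosed 1 h later for 24 h. Viability from Hoechst H-33342 and calcein-AM live staining, high-content imaging; bidirectional fit versus DMSO.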
# [4] = UKN5_HCS_SBAD2_neurite_outgrowth: University of Konstanz (UKN) Leist Lab Neurite Outgrowth Assay in human iPSC-derived immature Dorsal Root Ganglia Neurons (UKN5) (AID 2284070); settings: actives raise or lower the signal
# In short: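 Neurite outgrowth is quantified as calcein-AM-labelled neurite area in human iPSC-derived peripheral neurons treated for 24 h, starting 1 h after plating in medium with CHIR99021 (1.5 uM), SU5402 (5 uM) and DAPT (5 uM).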
# [5] = UKN2_HCS_IMR90_neural_migration: University of Konstanz (UKN) Leist Lab Neural Crest Cell Migration Assay in human induced IMR90 Pluripotent Stem Cells (UKN2) (AID 2284204); settings: actives raise or lower the signal
# In short: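 High-content imaging of calcein-AM and Hoechst stained cells quantifies migration into a stopper-defined gap after 24 h compound exposure. Neural crest cells from IMR90 iPSC migrated 24 h in EGF/FGF N2-S medium before dosing; DMSO baseline.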
# [6] = UKN4_HCS_LUHMES_neurite_outgrowth: University of Konstanz (UKN) Leist Lab Neurite Outgrowth Assay in human LUHMES cells (UKN4) (AID 2284206); settings: actives raise or lower the signal
# In short: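 Neurite area in dopaminergic-model LUHMES neurons is measured by high-content imaging of calcein-AM after 24 h treatment starting shortly after day-2 replating; Hoechst staining tracks viability.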
# [7] = UKN4_HCS_LUHMES_cell_viability: Viability Assessment in the University of Konstanz (UKN) Leist Lab Neurite Outgrowth Assay in human LUHMES cells (UKN4) (AID 2284232)
# In short: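 Measured in replated, 2-day-differentiated LUHMES cells treated 24 h; stained 30 min with H-33342 and calcein-AM before high-content imaging.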
# [8] = UKN2_HCS_IMR90_cell_viability: Viability Assessment in the University of Konstanz (UKN) Leist Lab Neural Crest Cell Migration Assay in human induced IMR90 Pluripotent Stem Cells (UKN2) (AID 2284233);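 note: cells exposed to compound for 24 h after a 24 h migration phase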
# In short: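 After calcein-AM/Hoechst staining, viability is quantified by high-content fluorescence imaging, relative to DMSO, in iPSC (IMR90)-derived neural crest cells. Exposure lasts 24 h, starting after a 24 h migration period on PLO/laminin/fibronectin coating.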
structure (smiles),measurement,setting,value
O=S(=O)(O)CCC(F)(F)C(F)(F)C(F)(F)C(F)(F)F,outcome,[1],inactive
C[C@@]1(CO)[C@H](O)CC[C@@]2(C)[C@H]1CC[C@H]1C[C@@H]3C[C@@]12CC[C@]3(O)CO,outcome,[2],inactive
O=C(O)C(F)(F)OC(F)(F)C(F)(F)OC(F)(F)C(F)(F)OC(F)(F)C(F)(F)C(F)(F)C(F)(F)F,outcome,[1],inactive
O=C(O)C(F)(F)C(F)(F)F,outcome,[1],inactive
CN1CC=C(c2ccccc2)CC1,outcome,[3],inactive
same,outcome,[4],inactive
same,outcome,[5],inactive
same,outcome,[6],inactive
same,outcome,[7],inactive
same,outcome,[8],inactive
FC(F)(F)C(F)(F)C(F)(F)C(F)(F)CCI,outcome,[1],inactive
CN(C(=O)C(F)(F)C(F)(F)C(F)(F)F)[Si](C)(C)C,outcome,[1],inactive
OCCCC(F)(F)C(F)(F)C(F)(F)C(F)(F)C(F)(F)C(F)(F)C(F)(F)F,outcome,[1],inactive
O=C(O)CCC(F)(F)C(F)(F)C(F)(F)F,outcome,[1],inactive
